Luc counter: blocks Kinase-Glo luciferase, a counter-screen artifact; AID 1379; Potency, µM (series often up to 38.3 µM), actives largely listed as inhibitors; 0.28% of 200,000 active; Kinase-Glo luciferase, ATP luminescence, 8 min; also: nearly all actives have a fitted effect of over 60% in size
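Recombinant Kinase-Glo luciferase, 10 uM ATP (linear range), luciferin; imidazole pH 7.2 / KCl / MgCl2 / Tween / BSA buffer; 8 min RT; luminescence.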
IMPase Li cell: cell-permeable IMPase inhibitors with lithium potentiation | CHO-M1 cells, IP1 TR-FRET (IP-One), carbachol + lithium | Potency, µM (doses to about 59.4 µM), usual class: inhibitors | 0.35% of 210,000 active | AID 1457;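 also: IP1 builds up when IMPase is blocked and the TR-FRET signal falls; nearly all actives have a fitted effect of over 50% in size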
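CHO cells stably expressing M1 receptor (2000/well, cultured 16–30 h) treated 30 min at 37C with compound plus low lithium. Cytosolic IP1 by TR-FRET (665/620 ratio and 620 channel) after 10 min lysis; AC50 by Hill fit.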
TCR activator: T cell receptor activation. primary human leukocytes, anti-CD3, IL-2 HTRF, 48 h. Potency, µM (doses to about 9.22 µM), usual class: activators. 330,000 tested, under 10 active. AID 504894
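Activity was scored as IL-2 release from primary human leukocytes given only a TCR signal (a-CD3 beads) plus compound for 48 hr. Detection used a two-antibody HTRF format read at 665nm.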
Lamin A splicing: changes lamin A minigene splicing in HeLa cells | HeLa LMNA splicing GFP/RFP minigene ratio, 48 h | Potency, µM (top dose mostly 46.1 µM), hits mostly inhibitors | 0.01% of 200,000 active; active = well fitted inhibition curve with a large enough effect in the signal ratio, with a control signal flat, not every such curve was filed as active; inconclusive = small, poorly fitted or top-dose-only effect, or effect the other way, or a change in a side signal; the % refers to the signal ratio
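S3 HeLa stable clones carrying a lamin A-EGFP splicing minigene plus DsRed2 were seeded at 600 cells/well in Opti-MEM with 2% FBS, pin-dosed and incubated 48 h at 37°C. Acumen cytometry (488 nm) gave the GFP/RFP total-intensity ratio.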
Each line names hits and unclear results; the compound was inactive in the other large screens; ! = repeats disagree. Rows were chosen to be rich in hits. Some 0.34% of all compounds tested hit in one or more screens of this group. Unless noted, calls follow the shape of the dose curve; as a rule, active = well fitted curve in the direction sought with a large enough effect; inconclusive = small, poorly fitted or top-dose-only effect, or another doubt; inactive = no such curve, though single readings can be large; an effect the other way counts as inactive or inconclusive.

CCc1cc2cc(C)ccc2nc1SCC(=O)NC1CCCC1	none (no result: Luc counter, IMPase Li cell, Lamin A splicing)
COc1ccccc1NC(=O)c1nnn(CC(=O)Nc2ccccc2)c1N	none
COCCCC/C(=N\OCCN)c1ccc(C(F)(F)F)cc1	IMPase Li cell 10µM!, Lamin A splicing inconclusive
CCCCCn1c(NC(=O)c2ccco2)c(S(=O)(=O)c2ccc(C)cc2)c2nc3ccccc3nc21	IMPase Li cell 11µM, Lamin A splicing inconclusive
Nc1cc(C2CCCC2)nn1-c1ccccc1	Luc counter 13µM, Lamin A splicing inconclusive
CCC(=O)c1ccc(OCC(O)CN2CCN(C(c3ccccc3)c3ccccc3)CC2)cc1 (stereo not drawn)	Lamin A splicing inconclusive
COC(=O)c1ccc(C(=O)OC)c(NC(=O)COC(=O)c2ccccc2OC)c1	IMPase Li cell 11µM
Nc1ncnc2c1ncn2[C@@H]1O[C@H](COP(=O)(O)O)[C@@H](O)[C@@H]1O	Luc counter 4µM, Lamin A splicing inconclusive (no result: TCR activator)
Cc1c(C(=O)O)sc2ncnc(N3CCCCC3C)c12 (stereo not drawn)	IMPase Li cell 5.6µM
Cc1ccc(CSc2nc3ccncc3[nH]2)cc1	Luc counter 11µM
c1ccc2sc(-c3ccc4c(c3)OCO4)nc2c1	Luc counter 13µM, Lamin A splicing inconclusive
ClC(Cl)(c1nnnn1-c1ccccc1)c1nnnn1-c1ccccc1	none
Cc1ccc2nc(NC(=S)NC(=O)c3ccco3)sc2c1	IMPase Li cell 13µM
Nc1ncnc2c1ncn2[C@@H]1O[C@H](COP(=O)(O)O)[C@@H](O)[C@H]1O	none (no result: Luc counter, Lamin A splicing)
O=c1/c(=C/c2ccccn2)sc2nc3ccccc3n12	Luc counter 13µM, Lamin A splicing inconclusive
O=C1c2ccccc2CN2C(=O)c3ccccc3CN12	none (no result: Luc counter, IMPase Li cell, Lamin A splicing)
CCOc1ccc(NC(=O)c2ccccn2)cc1	Luc counter 13µM
Cn1c(=S)[nH]c2c(c1=O)C(C)(C)Cc1ccccc1-2	IMPase Li cell 1.4µM (no result: Lamin A splicing)
c1ccc(-c2noc(-c3cccnc3)n2)nc1	Luc counter inconclusive
O=c1c2ccccc2nc2c3ccccc3cnn12	none (no result: Lamin A splicing)
CC(=O)N[C@@H](CSC(=O)[C@]1([C@@H](O)C(C)C)NC(=O)[C@H](C)[C@@H]1O)C(=O)O	none (no result: TCR activator, Lamin A splicing)
CCOc1ccc(NC(=O)c2nccnc2CO)cc1	Luc counter 7.9µM
CC(OC(=O)c1cc2sccc2n1C)C(=O)NCc1cccs1 (stereo not drawn)	Lamin A splicing inconclusive
c1ccc(-c2noc(-c3ccc4ccccc4c3)n2)nc1	Luc counter 10µM, Lamin A splicing inconclusive
O=C(Nc1c(C(=O)Nc2cccc(F)c2)oc2ccccc12)c1ccc2c(c1)OCO2	IMPase Li cell 14µM, Lamin A splicing inconclusive (no result: TCR activator)
CCCCn1c(NC(=O)c2ccc(Br)o2)c(S(=O)(=O)c2ccccc2)c2nc3ccccc3nc21	IMPase Li cell 10µM
O=c1c(Cl)c(N2CCCCC2)cnn1-c1nc2ccccc2[nH]1	Luc counter 1.6µM
COc1ccc(CN2CCNC(=O)C2CC(=O)NC2Cc3ccccc3C2)c(OC)c1 (stereo not drawn)	none
Cc1nc2cc(NCc3nc4ccccc4n3Cc3ccccc3)ccc2n1C	Luc counter 10µM, Lamin A splicing inconclusive
COc1cccc(-c2nc(-c3ccccn3)no2)c1	Luc counter 7.9µM (no result: TCR activator)
O=C(NNC(=O)c1ccccc1F)c1ccc(NS(=O)(=O)c2ccc(F)cc2)cc1	none (no result: Luc counter, IMPase Li cell, Lamin A splicing)
O=CN1c2ccccc2CSc2ccccc21	none (no result: Luc counter, IMPase Li cell, Lamin A splicing)
c1ccc(-c2cn3c(n2)-c2ccccc2C3)cc1	Luc counter 7.1µM, Lamin A splicing inconclusive
Cn1c(N/N=C/c2cc3ccccc3nc2Cl)nc2ccccc21	Luc counter 6.3µM, Lamin A splicing inconclusive
COCCNC(=O)c1cc(-c2cccnc2)nc2ccc(Br)cc12	IMPase Li cell 11µM
O=C(CNC(=O)N1CC(=O)Nc2ccccc21)NCCc1cccc(F)c1	none (no result: Luc counter, IMPase Li cell, Lamin A splicing)
c1ccc(-c2noc(-c3ccc4c(c3)OCO4)n2)nc1	Luc counter 2.8µM
CCCCn1c(NC(=O)c2ccco2)c(S(=O)(=O)c2ccc(C)cc2)c2nc3ccccc3nc21	IMPase Li cell inconclusive, Lamin A splicing inconclusive
Cc1c(C(=O)N2CCCC(C)C2)sc2ncnc(N3CCCCC3C)c12 (stereo not drawn)	none
Cc1ccc2oc(-c3ccc(C)c(NC(=O)Cc4cccs4)c3)nc2c1	IMPase Li cell 13µM
CCOC(=O)c1oc2c(c1C)/C(=N/O)CCC2	Luc counter 11µM
O=c1c2ccccc2cnn1-c1nc2ccccc2[nH]1	Luc counter 2µM
Cn1c(C(=O)OCC(=O)NCc2cccs2)cc2sccc21	IMPase Li cell 14µM
NC(CCC(=O)N[C@@H](CS)C(=O)NCC(=O)O)C(=O)O (stereo partly drawn)	Lamin A splicing inconclusive (no result: TCR activator)
NS(=O)(=O)c1ccc(NC(=O)c2ccc(-c3ccccc3)cc2)cc1	IMPase Li cell 8.9µM
COc1ccc(CNC(=O)c2ccc(NC(=O)N3CCCCc4ccccc43)cc2)c(OC)c1	none (no result: Luc counter, IMPase Li cell, TCR activator)
COc1ccccc1NC(=O)c1nnn(CC(=O)Nc2cccc(SC)c2)c1N	IMPase Li cell 6.3µM
CCn1c(=S)[nH]c2c(c1=O)C(C)(C)Cc1ccccc1-2	IMPase Li cell 4.5µM, Lamin A splicing inconclusive
CCCNc1nc(NCC)nc(OC)n1	none
CCn1ncc(/C=C/C(=O)c2ccccc2)c1C	Luc counter 10µM
COc1ccccc1CCn1c(=O)c(CCc2ccccc2)nc2cncnc21	none (no result: Luc counter, TCR activator)
c1ccc(C2=NNC(=NC3CC3)SC2)cc1	Luc counter 4.5µM
CCC(CC)C(=O)Nc1cccc(S(=O)(=O)c2cccc(NC(=O)C(CC)CC)c2)c1	IMPase Li cell 11µM
Cc1nonc1C(=O)N1CCCC(Nc2ccc(C(C)C)cc2)C1 (stereo not drawn)	none (no result: Luc counter, IMPase Li cell, Lamin A splicing)
O=C(NNC(=O)c1ccco1)c1ccc(NS(=O)(=O)c2cccs2)cc1	none (no result: Luc counter, IMPase Li cell, Lamin A splicing)
COc1cccc(Cn2nnc(C(=O)Nc3ccc(C)cc3)c2N)c1	IMPase Li cell inconclusive
O=C(O)c1cc(C2CC2)nn1-c1ccccc1	none
C(=N\Nc1nc2ccccc2[nH]1)/c1ccc2ncccc2c1	none (no result: Luc counter, IMPase Li cell, Lamin A splicing)
COc1cccc(Cn2nnc(C(=O)Nc3cc(C)ccc3OC)c2N)c1	IMPase Li cell 25µM
CCOc1ccc(NC(=O)c2cnccn2)cc1	none
O=c1c2cccnc2[nH]c(=S)n1Cc1ccccc1	IMPase Li cell 10µM
CCOc1ccc(C(=O)Nc2ccc3nn(-c4ccc(OC)c(Cl)c4)nc3c2)cc1	none (no result: Luc counter, IMPase Li cell, TCR activator)
Cc1ccc2cc(/C=N/Nc3nc4ccccc4[nH]3)c(Cl)nc2c1	Luc counter 6.3µM
Clc1ccc(CSc2nc3ccncc3[nH]2)cc1	Luc counter inconclusive
Nc1ncnc2c1ncn2C1OC(COP(=O)(O)O)C(O)C1O (stereo not drawn)	Luc counter 2µM (no result: Lamin A splicing)
COc1ccc(NC(=O)COC(=O)C2CC(=O)N(CCc3ccc(OC)c(OC)c3)C2)cc1Cl (stereo not drawn)	none (no result: Luc counter, IMPase Li cell, Lamin A splicing)
COc1ccc(S(=O)(=O)N2CCN(Cc3cc(=O)n4ccccc4n3)CC2)cc1	none (no result: Luc counter, IMPase Li cell, Lamin A splicing)
CN(C)C(=O)CCc1ccc2c3c([nH]c2c1)[C@]1(CCC2CCCC2)[C@@H](C(=O)N2CCOCC2)C[C@H](CC(=O)NCCc2ccccn2)C(=O)N1CC3	none (no result: Luc counter, IMPase Li cell, Lamin A splicing)
C(=N\Nc1nc2ccccc2[nH]1)/c1ccccn1	Luc counter 13µM (no result: Lamin A splicing)
